Laboratory results published in PubChem BioAssay (NCATS).
Records with an inconclusive call do not appear. A call without a number means that no potency is given here. Active and inactive are the calls of the source. The call rests on the fitted dose curve; in most records, active means well fitted curve in the direction sought with a large enough effect; inconclusive means small, poorly fitted or top-dose-only effect, or another doubt; inactive means no such curve, though single readings can be large; an effect the other way counts as inactive or inconclusive.

Experiments:
[1] = target: Aldehyde dehydrogenase, mitochondrial (Homo sapiens) (UniProt P05091); assay: qHTS for Inhibitors of the Aldehyde Dehydrogenase Family (ALDH2) Primary screen (AID 2061308); further: nearly all actives have a fitted effect of over 55% in size
[2] = target: Retinaldehyde dehydrogenase 3 (Homo sapiens) (UniProt P47895); assay: qHTS for Inhibitors of the Aldehyde Dehydrogenase Family (ALDH1A3) Primary screen (AID 2061315)

Row | Compound | Potency [1] | Potency [2]
1 | CC(=O)O[C@H]1C[C@@H](C)O[C@H]2O[C@@H]3CC4CC[C@@H]5C(CC[C@]6(C)[C@@H](C7=CC(=O)OC7)CC[C@]56O)[C@@]4(C=O)C[C@H]3O[C@]21O (stereo not given in full) | inactive | inactive
2 | CCCC[N+]1(C)[C@@H]2CC(OC(=O)[C@H](CO)c3ccccc3)C[C@H]1[C@@H]1O[C@@H]12 (stereo not given in full) | inactive | inactive
3 | Cc1ccccc1C(C(=O)NC1CCCCC1)N(C(=O)Cn1ccnc1C)c1cccc(F)c1 (stereo not given) | inactive | inactive
4 | COC1CC(O[C@H]2CC[C@@]3(C)C(CCC4C3CC[C@]3(C)[C@@H](C5=CC(=O)OC5)CC[C@]43O)C2)OC(C)C1O (stereo not given in full) | inactive | inactive
5 | CCC1CC2CN3CCc4c([nH]c5ccccc45)C(C(=O)OC)(C2)C13 (stereo not given) | inactive | inactive
6 | Cc1ccccc1C(=O)N1CCc2cc(N3CCC(NC(=O)Cc4ccccc4)C3)ccc21 (stereo not given) | inactive | inactive
7 | C[C@]12CC[C@H](O[C@@H]3O[C@H](CO)[C@@H](O)[C@H](O)[C@H]3O[C@@H]3O[C@H](CO)[C@@H](O)[C@H](O)[C@H]3O)CC1=CC[C@@H]1[C@@H]2CC[C@]2(C)[C@@H](C3=CC(=O)OC3)CC[C@]12O | inactive | inactive
8 | CC[C@H]1C2CC3[C@@H]4N(C)c5ccccc5[C@]45C[C@@H]([C@H]2[C@H]5O)N3[C@H]1O | inactive | inactive
9 | CCC1CN2CCC3(C(=O)Nc4cccc(O)c43)C2CC1/C(=C/OC)C(=O)OC (stereo not given) | inactive | inactive
10 | CC(=O)O[C@H]1C[C@]2(O)[C@@H]3CC[C@@H]4C[C@@H](O)CC[C@]4(C)[C@H]3CC[C@]2(C)[C@H]1c1ccc(=O)oc1 | inactive | inactive
